Data from PubChem BioAssay AID1006 (Sanford-Burnham Center for Chemical Genomics, 2008).
The campaign covered roughly 200,000 compounds. About 3,000 (1.5%) were called active. This is one part of a sample in which actives are shown more often than they occur. Values without a mark were called inactive.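 Rule for the calls: active = inhibition above about 50% when tested at 10 µM (limit read from the data); inactive = the rest.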

biological target: Luciferin 4-monooxygenase (Photinus pyralis) (UniProt P08659); experiment: firefly luciferase enzyme inhibitors, primary screen, artefact control for luciferase-based inhibitor screens, biochemical, luminescence, ATPLite (AID 1006); settings: 10 min, at 10 µM, active compounds read high
Sequence (P08659 whole entry, looked up): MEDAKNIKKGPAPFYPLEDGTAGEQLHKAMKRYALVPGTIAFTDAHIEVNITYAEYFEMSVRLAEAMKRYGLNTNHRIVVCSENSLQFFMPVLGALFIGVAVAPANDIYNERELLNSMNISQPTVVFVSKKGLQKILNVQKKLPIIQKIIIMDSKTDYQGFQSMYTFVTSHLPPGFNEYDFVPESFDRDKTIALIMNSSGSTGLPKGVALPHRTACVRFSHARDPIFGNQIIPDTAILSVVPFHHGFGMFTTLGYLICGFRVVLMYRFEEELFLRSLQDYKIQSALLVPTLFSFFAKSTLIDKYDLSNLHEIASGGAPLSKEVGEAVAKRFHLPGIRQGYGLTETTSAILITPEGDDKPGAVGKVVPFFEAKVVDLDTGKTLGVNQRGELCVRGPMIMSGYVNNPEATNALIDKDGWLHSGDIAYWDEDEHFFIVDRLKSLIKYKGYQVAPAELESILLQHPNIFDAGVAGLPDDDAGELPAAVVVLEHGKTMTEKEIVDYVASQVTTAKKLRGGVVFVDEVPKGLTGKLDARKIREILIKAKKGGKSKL

| Structure (SMILES) | inhibition |
| --- | --- |
| CN1CCN(c2cc(N3CCNCC3)ccc2[N+](=O)[O-])CC1 | 5.2% |
| Cc1nn(Cc2ccccc2Cl)c(Cl)c1C(=O)OC(C(=O)NC(N)=O)C(C)C (stereo not given) | -7% |
| COc1cccc(-c2nc3ccc(N4CCN(C)CC4)cc3[nH]2)c1 | 95.8% (active) |
| Cc1nc2ccc(N3CCN(C)CC3)cc2nc1C | 15.6% |
| Cc1ccnc(-n2c(C)cc(/C=C3\C(=O)NC(=S)N(C)C3=O)c2C)c1 | 5.2% |
